Measured values taken from PubChem BioAssay (NCATS).
Inconclusive results are not listed. Entries that show only a call come without a potency. The source made the active and inactive calls. Unless noted, calls come from the whole dose curve; as a rule, active = well fitted curve in the direction sought with a large enough effect; inconclusive = small, poorly fitted or top-dose-only effect, or another doubt; inactive = no such curve, though single readings can be large; an effect the other way counts as inactive or inconclusive.

Experiments:
[1] = qHTS to identify inhibitors of the type 1 interferon - major histocompatibility complex class I in skeletal muscle: primary screen against the NCATS Mechanism Interrogation Plate v5.0 (MIPE) Libary (AID 1347411); note: nearly all actives have a fitted effect of over 65% in size; note: potency is the fitted concentration of half-maximal effect
Method in brief: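 Immortalized human myoblasts (C25cl48) with HiBit knocked into endogenous HLA-B*08:01 were stimulated with 4 ng/ml IFN-beta and given compounds in 11-point 1:3 titration from 46 uM. After 24 h at 37 C, lytic HiBiT luminescence was read.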

[2] = molecular target: Calcium and integrin-binding protein 1 (Homo sapiens) (UniProt Q99828); assay: Primary qHTS for Identification of Calcium Integrin Binding Protein 1 (CIB1) Competitor (AID 1508620);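 note: GST tagged CIB1 binding a fluorescein labelled alphaIIb integrin peptide tracer; top concentration of the series differs between compounds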
Method in brief: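 CIB1-GST (1 uM final) and compound incubated 15 min at room temperature before adding FITC-alphaIIb peptide tracer (100 nM final). Competition for binding read by fluorescence polarization (ex 480, em 540) after another 15 min at room temperature.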

[3] = Primary qHTS for small molecule stabilizers of the endoplasmic reticulum resident proteome: Secreted ER Calcium Modulated Protein (SERCaMP) assay (AID 1508630)
Method in brief: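 GLuc-SERCaMP-expressing SH-SY5Y cells, pretreated 16 h with compound, are challenged with thapsigargin to empty ER calcium stores; after 4 h, coelenterazine is added directly to the medium and luminescence is imaged.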

[4] = molecular target: Cytochrome P450 2D6 (Homo sapiens) (UniProt P10635); assay: Cytochrome P450 family 2 subfamily D member 6 (CYP2D6) small molecule antagonists: luciferase biochemical (cell-free) qHTS assay (AID 1645840; active = well fitted curve in the direction sought with a large enough effect in the repeat runs; an effect the other way counts as inactive or inconclusive; note: nearly all actives have a fitted effect of over 55% in size; note: potency is the fitted concentration of half-maximal effect)
Method in brief: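 P450-Glo luminescent screen: recombinant CYP2D6 enzyme–proluciferin substrate mix preincubated with compound 10 min at room temperature, then NADPH regeneration added for 1 h at room temperature. Detection reagent added for 20 min; luciferin light read as relative luminescence units.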

[5] = molecular target: Cytochrome P450 3A4 (Homo sapiens) (UniProt P08684); assay: Cytochrome P450 family 3 subfamily A member 4 (CYP3A4) small molecule antagonists: luciferase qHTS assay (AID 1645841; active = well fitted curve in the direction sought with a large enough effect in the repeat runs; an effect the other way counts as inactive or inconclusive; note: nearly all actives have a fitted effect of over 45% in size)
Method in brief: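 Luminescent CYP3A4 activity readout: compounds plus enzyme-substrate mix 10 min at room temperature, reaction started with NADPH regenerating system for 1 h, stopped with detection reagent, read after 20 min. Ketoconazole served as control.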

[6] = molecular target: Cytochrome P450 2C9 (Homo sapiens) (UniProt P11712); assay: Cytochrome P450 family 2 subfamily C member 9 (CYP2C9) small molecule antagonists: luciferase biochemical (cell-free) qHTS assay (AID 1645842; active = well fitted curve in the direction sought with a large enough effect in the repeat runs; an effect the other way counts as inactive or inconclusive; note: nearly all actives have a fitted effect of over 55% in size; note: potency is the fitted concentration of half-maximal effect)
Method in brief: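 Luminescence, after 20 min with luciferin detection reagent, reflected CYP2C9 turnover during a 1 h NADPH-driven reaction at 37C. Enzyme-substrate mix contained 0.4% bovine serum albumin and was preincubated with compound 10 min at room temperature.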

Sequence of Cytochrome P450 2D6 (Homo sapiens) (P10635 whole entry, looked up): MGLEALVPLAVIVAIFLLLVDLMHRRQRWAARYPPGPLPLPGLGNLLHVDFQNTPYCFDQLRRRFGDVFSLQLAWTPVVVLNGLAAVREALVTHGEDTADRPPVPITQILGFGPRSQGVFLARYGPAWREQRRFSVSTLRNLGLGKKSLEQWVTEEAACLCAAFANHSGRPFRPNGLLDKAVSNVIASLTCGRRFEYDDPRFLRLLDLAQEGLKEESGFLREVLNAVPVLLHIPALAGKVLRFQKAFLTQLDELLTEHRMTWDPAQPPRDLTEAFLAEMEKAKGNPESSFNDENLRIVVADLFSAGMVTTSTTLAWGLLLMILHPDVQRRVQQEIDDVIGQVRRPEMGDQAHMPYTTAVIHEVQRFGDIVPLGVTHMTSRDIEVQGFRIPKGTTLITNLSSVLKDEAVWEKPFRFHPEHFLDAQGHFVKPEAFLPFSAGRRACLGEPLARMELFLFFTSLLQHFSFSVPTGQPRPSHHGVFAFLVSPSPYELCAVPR
Sequence of Calcium and integrin-binding protein 1 (Homo sapiens) (Q99828 whole entry, looked up): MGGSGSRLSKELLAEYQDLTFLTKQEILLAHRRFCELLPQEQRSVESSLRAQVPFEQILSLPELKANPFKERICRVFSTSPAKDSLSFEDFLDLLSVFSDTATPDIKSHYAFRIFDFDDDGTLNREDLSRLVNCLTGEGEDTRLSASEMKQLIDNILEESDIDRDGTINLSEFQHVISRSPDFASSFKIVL
Sequence of Cytochrome P450 2C9 (Homo sapiens) (P11712 whole entry, looked up): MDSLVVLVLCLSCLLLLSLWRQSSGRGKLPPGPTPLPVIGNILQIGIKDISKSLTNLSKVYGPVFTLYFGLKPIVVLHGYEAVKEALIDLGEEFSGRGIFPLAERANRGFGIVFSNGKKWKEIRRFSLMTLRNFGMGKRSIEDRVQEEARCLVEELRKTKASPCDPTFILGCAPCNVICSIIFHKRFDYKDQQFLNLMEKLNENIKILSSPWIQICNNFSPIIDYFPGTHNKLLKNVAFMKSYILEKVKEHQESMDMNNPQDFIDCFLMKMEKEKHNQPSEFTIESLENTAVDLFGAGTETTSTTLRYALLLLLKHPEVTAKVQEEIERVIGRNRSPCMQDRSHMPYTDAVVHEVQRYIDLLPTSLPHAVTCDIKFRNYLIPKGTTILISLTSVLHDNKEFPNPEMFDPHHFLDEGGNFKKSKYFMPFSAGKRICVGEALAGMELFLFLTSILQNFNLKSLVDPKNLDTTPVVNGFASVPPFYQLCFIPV
Sequence of Cytochrome P450 3A4 (Homo sapiens) (P08684 whole entry, looked up): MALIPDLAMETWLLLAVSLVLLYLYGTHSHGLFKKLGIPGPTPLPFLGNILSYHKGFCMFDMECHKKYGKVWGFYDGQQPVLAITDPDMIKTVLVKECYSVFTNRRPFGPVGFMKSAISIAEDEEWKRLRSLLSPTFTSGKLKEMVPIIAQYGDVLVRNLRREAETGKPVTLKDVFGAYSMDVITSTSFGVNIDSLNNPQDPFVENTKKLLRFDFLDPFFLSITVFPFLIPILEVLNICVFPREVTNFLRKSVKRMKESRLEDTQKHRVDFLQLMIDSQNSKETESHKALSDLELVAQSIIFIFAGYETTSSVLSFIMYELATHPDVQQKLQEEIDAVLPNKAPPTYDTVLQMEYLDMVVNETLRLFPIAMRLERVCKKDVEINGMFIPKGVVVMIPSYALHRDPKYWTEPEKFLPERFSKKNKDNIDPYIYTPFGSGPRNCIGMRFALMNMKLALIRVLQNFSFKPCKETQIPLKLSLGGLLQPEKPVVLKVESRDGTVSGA

With COc1cccc2c1CCCC2CCCN1CCN(C2CCCCC2)CC1 (stereo not given) the Potency [1] was “inactive”, the Potency [2] was “inactive” and the Potency [3] was “inactive”. The Potency [4] was 2.13 µM (active), the outcome [5] was “inactive” and the Potency [6] was “inactive”.

For CC(=O)Nc1ccc([C@H](C)C(=O)Nc2ncc(C(C)C)s2)cc1, the Potency [1] was 5.87 µM (active), the Potency [2] was “inactive” and the Potency [3] was “inactive”.

In the case of O=C(Nc1ccccc1Br)N[C@@H]1CCN(c2ccc(C(F)(F)F)cn2)C1, the Potency [1] is reported as “inactive”, the Potency [2] is reported as “inactive” and the Potency [3] is reported as “inactive”. The Potency [4] was 15.1 µM (active) and the Potency [6] was 23.9 µM (active).

In the case of Cc1ccc(/C=N/NC(=O)c2ccccc2Oc2ccccc2)o1, the Potency [1] is reported as “inactive”, the Potency [2] is reported as “inactive” and the Potency [3] is reported as “inactive”.

In the case of CC#CCn1c(N2CCC[C@@H](N)C2)nc2c1c(=O)n(Cc1nc(C)c3ccccc3n1)c(=O)n2C, the Potency [1] is reported as “inactive”, the Potency [2] is reported as “inactive” and the Potency [3] is reported as “inactive”.

In the case of c1cc(-c2sc(-c3ccncc3)c(-c3ccncc3)c2-c2ccncc2)ccn1, the Potency [1] is reported as “inactive”, the Potency [2] is reported as “inactive” and the Potency [3] is reported as “inactive”.

In the case of CC1(C)CCC(CN2CCN(c3ccc(C(=O)NS(=O)(=O)c4ccc(NCC5CCOCC5)c([N+](=O)[O-])c4)c(Oc4cnc5[nH]ccc5c4)c3)CC2)=C(c2ccc(Cl)cc2)C1, the Potency [1] is reported as “inactive”, the Potency [2] is reported as “inactive” and the Potency [3] is reported as “inactive”.

With CC(C)C[C@H](CC(=O)O)C(=O)N[C@@H](Cc1c[nH]c2ccccc12)C(=O)N[C@@H](C)c1ccccc1 the Potency [1] was “inactive”, the Potency [2] was “inactive” and the Potency [3] was “inactive”.

For O=c1cc(N2CCOCC2)oc2c(-c3cccc4c3sc3ccccc34)cccc12, the Potency [1] was “inactive”, the Potency [2] was “inactive” and the Potency [3] was “inactive”.

With N[C@H](CSC(c1ccccc1)(c1ccccc1)c1ccccc1)C(=O)O the Potency [1] was “inactive”, the Potency [2] was “inactive” and the Potency [3] was “inactive”.

With CCn1c(C(=O)N(C2CC2)C2CC2)cc2c3c(ncn3C)c(Nc3cc(C)n(C)n3)nc21 the Potency [1] was “inactive”, the Potency [2] was “inactive” and the Potency [3] was “inactive”. The Potency [4] was “inactive” and the Potency [6] was 7.56 µM (active).
